Activity change data for 54 compounds are collected here from PubChem BioAssay AID651550 (National Center for Advancing Translational Sciences (NCATS), 2012).

The whole screen tested about 360,000 compounds, of which about 1,100 (0.31%) were called active. The sample holds actives, similar compounds and a random draw of the others, so the mix is not that of the screen. Cut-off read from the data, not from the text of the source: active = activity change below about -80%; inconclusive = mostly about -51% to -80%; inactive = weaker than that.
% is set by controls: 0 for no effect and ±100 for the full control effect.

In the test the target is RAC-alpha serine/threonine-protein kinase (Homo sapiens) (UniProt P31749). The test is described as follows: HTS Assay for Inhibitors of Akt Phophorylation: Primary Screen. The conditions noted are these: Neuro2A IGF-stimulated pAkt S473 HTRF, 20 min; at 50 µM, active compounds read low. From the text:
The serine/threonine protein kinase Akt (protein kinase B) regulates various cellular processes, including cell survival, growth, proliferation, migration and differentiation. It has been well established that Akt is activated through two essential steps involving membrane translocation and phosphorylation. Cytosolic Akt is recruited to the plasma membrane via the interaction between the PH domain and membrane PIP3 produced by phosphoinositide-3 kinase (PI3K) upon growth factor receptor stimulation. The membrane-Akt interaction results in conformational changes of Akt, enabling its activation through phosphorylation at T308 in the kinase domain and at S473 in the C-terminal hydrophobic motif by PDK1 and mTOR-rictor complex (mTORC2), respectively. […] These findings indicate that S473 phosphorylation, as an important modulator of Akt activation, may be a valuable drug target for cell growth, survival, proliferation and differentiation. These inhibitors also may have significant therapeutic potential with fewer side effects, especially for the conditions involving hyperactive Akt signaling, such as cancer and Alzheimer's disease.
To this end, a miniaturized assay was developed to be screened against the Molecular Libraries Small Molecule Repository (MLSMR).
NIH Chemical Genomics Center [NCGC]
NIH Molecular Libraries Probe Centers Network [MLPCN]
Assay Submitter (PI): Hee-Yong Kim, National Institute on Alcohol Abuse and Alcoholism
3 uL of Neuro2A cell suspension in DMEM containing 0.5% FBS and […] antibiotics mix was plated in a white solid bottom tissue culture-treated 1536-well plate (Greiner Bio-One, Monroe, NC) at 4,500 cells per well and incubated overnight at 37 deg C. 23 nL/well of compound solutions in DMSO was added with Pintool transfer (Kalypsis, San Diego, CA) at single […] final concentration. Then, the cells were stimulated with 1.5 uL of IGF (6 nM final concentration) and incubated at 37 deg C for 20 min. The reaction was terminated by the addition of 1.5 uL blocking reagent mixed with lysis buffer (1:25 correspondingly) provided with HTRF(R) Phospho Akt (Ser473) kit (Cisbio US, Bedford, MA), with following incubation for 50 min at ambient temperature. The detection HTRF conjugates from the kit were prepared according to the protocol, pre-mixed 1:1 prior to dispensing, and 2 uL/well was added with BioRAPTR FRD dispenser (Beckman Coulter). The assay plates were incubated for 24 hours at ambient temperature, and the HTRF fluorescence was measured using Envision plate reader (PerkinElmer) with excitation at 330nm, emission at 615nm (Eu(3)-Cryptate donor signal) and 665nm (d2 acceptor signal). The ratio of […] was calculated for each well.
On the technique in general: Time-resolved FRET reads energy transfer from a long-lived donor to a nearby acceptor.
Turning to `N#Cc1nc(COc2ccc(Cl)cc2)oc1N1CCCC1`, the activity change result was “inactive”.

With `O=C(NNC(=O)C1CCN(c2ncccn2)CC1)c1ccccc1`, the activity change result was “inactive”.

On to `O=C(NCc1ccccc1Cl)c1csc2c1CCCCC2`, for which the activity change is -106% (active).

For the compound `CCCCCc1c(Cc2ccccc2)ncn1CCc1ccccc1OC`, the activity change entry is “inactive”.

Regarding `O=C(COC(=O)c1ccccc1O)NCc1ccco1`, the activity change result is “inactive”.

With `COC(=O)[C@@]12C[C@@H](CC(=O)NCCCCc3ccccc3)C(=O)N(Cc3ccccc3)C1=CCC(C)(C)C2`, the activity change result is “inactive”.

Regarding `Cc1cccc(NC(=O)CSc2nc3c(c(=O)[nH]2)CCCC3)c1C`, the activity change entry is “inactive”.

With `O=C(COC(=O)c1cc([N+](=O)[O-])ccc1NCc1ccccc1)NC1CCCCC1`, the activity change result is “inactive”.

As to `NS(=O)(=O)c1ccc(CCNC(=O)NC2CCCCC2)cc1`, the activity change result is “inactive”.

As for `CC(OC(=O)c1c(F)cccc1F)C(=O)NCCC1=CCCCC1` (centres undefined), the activity change entry was “inactive”.

For the compound `COc1cccc(N(C(=O)CNC(=O)c2ccco2)C(C(=O)NC2CCCCC2)c2cccnc2)c1` (centres undefined), the activity change entry was “inactive”.

On to `Cc1ccc2nc(Nc3ncc4c(n3)CC(C)(C)CC4=O)nc(C)c2c1`, for which the activity change result was “inactive”.

For `O=C(CCn1ccc([N+](=O)[O-])n1)Nc1nccs1`, the activity change result was “inactive”.

For the compound `CCc1c(Nc2ccccc2C)nc(N)[nH]c1=O`, the activity change entry was “inactive”.

For the compound `CCCCCNC(=O)C1C(=O)Nc2ccccc2C(=O)N1C(C)(C)C` (centres undefined), the activity change result was “inactive”.

For `Cc1cccc(C(=O)Nc2ccc3c(c2)C(=O)N(CC(C)C)C3=O)c1`, the activity change entry is “inactive”.

In the case of `COC(=O)C[C@H]1C=C[C@H](NC(=O)c2ccc(F)cc2)[C@@H](CO)O1`, the activity change entry is “inactive”.

As for `CCOC(=O)C1C(C)C(C(C)(C)C)N(S(=O)(=O)c2ccc(C)cc2)C1c1ccccc1` (centres undefined), the activity change result is “inactive”.

In the case of `COc1nc(Oc2ccc(=O)n(C)n2)nc(N(C)C)n1`, the activity change is 6.07% (inactive).

For the compound `CC(=O)Cc1nsc(NC(=O)c2csc3c2CCCC3)n1`, the activity change was -104% (active).

For the compound `CCCCCNC(=O)C(c1ccc(OC)cc1)n1c(=O)c(-c2ccccc2)nc2ccccc21` (centres undefined), the activity change entry is “inactive”.

With `CCC(c1nnnn1C1CCCC1)N(Cc1cccs1)Cc1cc2cccc(C)c2[nH]c1=O` (centres undefined), the activity change was -108% (active).

As for `Cn1cccc1C(=O)N1CCc2ccccc2C1`, the activity change entry was “inactive”.

Take `CCN(CC)C(=O)CSc1ncnc2c1cnn2-c1ccccc1`: the activity change was -110% (active).

Regarding `COc1ccc(-c2cc3c(c4c2ccn4C)C2CCC3C2)cn1` (centres undefined), the activity change entry is “inactive”.

Turning to `O=C(O)CCSc1nnc(-c2ccccc2)n1-c1ccccc1`, the activity change was -109% (active).

With `CC1CCCCC1NC(=O)CCS(=O)(=O)c1cccc2nonc12` (centres undefined), the activity change was -123% (active).

`NS(=O)(=O)c1ccc(NC(=S)NC(=O)c2cccnc2)cc1`: the activity change entry is “inactive”.

Consider `COC(=O)[C@]12CCCCC=C1N(Cc1ccc(Cl)cc1Cl)C(=O)[C@H](CC(=O)NCc1cccc3ccccc13)C2`, for which the activity change entry was “inactive”.

As for `Cc1ccnc(NC(=O)CCC(=O)N(CC(=O)NCc2ccccc2)Cc2ccco2)c1`, the activity change result is “inactive”.

On to `O=C(Cc1cccs1)Nc1ccc([N+](=O)[O-])cc1`, for which the activity change result was “inactive”.

As for `CCOC(=O)[C@]12CCCC=C1N(CCC1=CCCCC1)C(=O)[C@H](CC(=O)N1CCN(C(=O)c3ccco3)CC1)C2`, the activity change entry is “inactive”.

Turning to `CCc1cccc(NC(=S)N(CCN(C)C)C2CCN(C(C)C)CC2)c1`, the activity change result is “inactive”.

For the compound `Cc1cccc(C2C3=C(CCCC3=O)N=C3c4ccccc4C(=O)C32)c1` (centres undefined), the activity change entry is “inactive”.

In the case of `COc1ccc(C(C(=O)Nc2c(C)cccc2C)N2CCN(c3ccc(C)cc3)CC2)cc1` (centres undefined), the activity change result is “inactive”.

Turning to `O=C(NCc1ccccc1)C(c1ccc(F)cc1)N1CCN(C(=O)C2CCCO2)CC1` (centres undefined), the activity change entry was “inactive”.

As to `CCCCCn1nnnc1-c1nc2cc3ccccc3cc2[nH]c1=O`, the activity change entry was “inactive”.

For the compound `CCC(C(=O)Nc1c(C)cccc1C)n1c(-c2cc(C)cs2)nc2ccccc21` (centres undefined), the activity change result is “inactive”.

`Brc1ccc(-c2csc(N/N=C/c3cccnc3)n2)cc1`: the activity change result was “inactive”.

In the case of `CCc1ccc2c(c1)cc(CN(C(=S)Nc1ccccc1Cl)C1CC1)c1nnnn12`, the activity change is -83.6% (active).

Turning to `CCOC(=O)c1c(NC(=O)CCCN2CCOCC2)sc2c1CC(C)(C)OC2`, the activity change result is “inactive”.

Consider `CCOC(=O)C1CCN(C(=O)C2CCN(S(=O)(=O)c3c(C)noc3C)CC2)CC1`, for which the activity change entry is “inactive”.

With `CCN(C(=O)CSc1ncnc2c1cnn2-c1ccccc1)C1CCS(=O)(=O)C1` (centres undefined), the activity change entry was “inactive”.

For the compound `O=C(NC1CCCCC1)C(c1cc2ccccc2o1)n1c(=O)c(-c2ccco2)nc2ccccc21` (centres undefined), the activity change result is “inactive”.

As for `Nc1nnc(SCn2nnc3ccccc3c2=O)s1`, the activity change result was “inactive”.

As to `Cc1nc2c(c(C)nn2-c2ccccc2)c(C)c1C`, the activity change entry was “inactive”.

Regarding `Cc1ccc(N(Cc2ccccc2O)C(=O)c2ccccc2F)cc1`, the activity change result was “inactive”.

Take `Cc1ccc(-c2nc(C#N)c(NCCCn3ccnc3)o2)cc1`: the activity change entry was “inactive”.

With `CCc1c(-c2ccc(F)cc2)ncn1Cc1cccc(-c2ccccc2)c1`, the activity change result was “inactive”.

Take `COc1ccc(OCC(=O)NCCc2ccc(S(N)(=O)=O)cc2)cc1`: the activity change is -119% (active).

Turning to `Cc1cccc(N(C(=O)c2csnn2)C(C(=O)NCc2ccccc2)c2ccncc2)c1` (centres undefined), the activity change result was “inactive”.

Turning to `Cc1ccc2c(c1)N(C(=O)CCC(=O)N1CCc3ccccc3C1)CCO2`, the activity change was -105% (active).

Regarding `COc1ccccc1N1CCN(C(=O)CSc2ncnc3c2cnn3-c2ccc(C)c(C)c2)CC1`, the activity change entry is “inactive”.

As for `Cc1c(Br)c([N+](=O)[O-])nn1C(C)C(=O)Nc1nccs1` (centres undefined), the activity change is -109% (active).
